Sampled rows, rich in hits. Any-hit rate of the full collection: about 11%.
G9a inh: inhibitors of human histone lysine methyltransferase G9a; Q96KQ7; G9a H3K9 monomethylation, AlphaScreen, 2 h; AID 504332; 8.8% of 350,000 active; Potency, µM (doses to about 102 µM), most hits filed as inhibitors; note: nearly all actives have a fitted effect of over 75% in size
Target sequence (Q96KQ7 913-1193 limits assumed): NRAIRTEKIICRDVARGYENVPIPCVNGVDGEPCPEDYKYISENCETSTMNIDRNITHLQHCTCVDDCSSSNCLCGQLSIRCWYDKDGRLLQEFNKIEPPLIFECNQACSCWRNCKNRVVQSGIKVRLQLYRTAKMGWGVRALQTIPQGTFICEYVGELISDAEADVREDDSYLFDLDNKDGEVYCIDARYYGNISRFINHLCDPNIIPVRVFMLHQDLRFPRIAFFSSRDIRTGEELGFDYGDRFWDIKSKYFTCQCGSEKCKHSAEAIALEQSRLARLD
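Signal arises when biotinylated H3K9 peptide, once monomethylated, bridges streptavidin donor and antibody-captured acceptor beads. Enzyme at 20 nM was preincubated 15 min with test compounds; peptide 500 nM and SAM 20 uM then reacted for 2 h.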
HP1b chromo inh: HP1-beta chromodomain-methylated histone interaction inhibition; 0.56% of 390,000 active; P83916; AlphaScreen HP1-beta / biotin-H3K9me3 peptide binding; Potency, µM (highest dose often 114 µM), usual class: inhibitors; note: nearly all actives have a fitted effect of over 70% in size
Target sequence (P83916 whole entry, looked up): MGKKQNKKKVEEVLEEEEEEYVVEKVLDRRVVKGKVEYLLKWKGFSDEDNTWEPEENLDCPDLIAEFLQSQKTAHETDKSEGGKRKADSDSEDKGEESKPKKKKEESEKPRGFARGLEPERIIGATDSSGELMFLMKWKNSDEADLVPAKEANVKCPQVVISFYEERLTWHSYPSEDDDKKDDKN
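Compound inhibition of the preformed complex between 50 nM HP1-beta and 50 nM biotinylated H3K9me3 peptide was read by AlphaScreen. Buffer was PBS pH 7.4 with 0.01% Tween-20. Incubations ran 30 min at room temperature, with 10 ug/mL donor/acceptor beads.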
BAZ2B block: blocks human BAZ2B. Q9UIF8. AlphaScreen BAZ2B-H3K14Ac peptide displacement. Potency, µM (titrated, usually from 114 µM), hits mostly inhibitors. 4.4% of 360,000 active; note: nearly all actives have a fitted effect of over 60% in size
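BAZ2B 50 nM plus b-H3(5-23)K14Ac 50 nM, PBS pH 7.4/0.01% Tween-20, 30 min RT; compound added (max 110 uM), 30 min RT; streptavidin donor/Ni-chelate acceptor beads 10 ug/mL final, 20 min dark; AlphaScreen read.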
JMJD2A Tudor inh: inhibitors of human JMJD2A Tudor domain. O75164. AlphaScreen JMJD2A-Tudor / H3K4me3 peptide binding. Potency, µM (top dose mostly 114 µM), most hits filed as inhibitors. 4.4% of 390,000 active; note: nearly all actives have a fitted effect of over 50% in size
L3MBTL1 inh: blocks human L3MBTL1; Q9Y468; Potency, µM (doses to about 57.1 µM), actives largely listed as inhibitors; AID 485360; 0.66% of 230,000 active; AlphaScreen L3MBTL1–H3K9me1 peptide binding; note: nearly all actives have a fitted effect of over 60% in size
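L3MBTL1 (50 nM) pre-complexed 30 min with biotinylated H3(1-15)K9me1 peptide (75 nM), then compounds added for 30 min at room temperature; AlphaScreen streptavidin donor/nickel chelate acceptor beads (10 ug/mL final) read after 30 min dark incubation.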
Each line names hits and unclear results; the compound was inactive in the other large screens. Calls come from the whole dose curve; as a rule, active = well fitted inhibition curve with a large enough effect; inconclusive = small, poorly fitted or top-dose-only effect; inactive = no such curve, though single readings can be large or run the other way.

CSCCC(NS(=O)(=O)c1ccc2c(c1)oc(=O)n2C)C(=O)N1CCN(c2cc(Cl)ccc2C)CC1 (stereo not given)	none (no result: L3MBTL1 inh)
COc1cc(OC)c(CN2CCN(c3ccc(F)cc3)CC2)cc1Br	G9a inh 35µM, BAZ2B block 50µM, JMJD2A Tudor inh 2.5µM
CCCC(=O)OCc1cnc(C)c2oc(=O)c(C(=O)Nc3ccc(F)cc3C)cc12	none (no result: L3MBTL1 inh)
CC(=O)c1cccc(NC(=O)CCc2c(C)nc3c(-c4ccc(F)cc4)c(C)nn3c2C)c1	none (no result: L3MBTL1 inh)
Cc1sc2c(c1C)c(=O)n(-c1ccccc1)c(=O)n2CC(=O)c1ccc(Cl)cc1	none (no result: L3MBTL1 inh)
COc1ccc(C2(CNC(=O)c3ccccc3[N+](=O)[O-])CCOCC2)cc1	G9a inh 40µM
CC(OCC(O)CNCC1COc2ccccc2O1)c1ccc(Cl)cc1 (stereo not given)	G9a inh 10µM, HP1b chromo inh inconclusive, BAZ2B block 79µM, JMJD2A Tudor inh 2.2µM
O=C1CN(C(=O)COC(=O)CCC(=O)c2ccc(F)cc2)c2ccccc2N1	none (no result: G9a inh, BAZ2B block)
COCCSc1ccccc1C(=O)Nc1nnc(C)s1	G9a inh inconclusive
CCn1cc(C(=O)N(C)c2cc(C)ccc2C)c2cc(OC)c(OC)cc2c1=O	none (no result: L3MBTL1 inh)
CC(/C=C1\SC(=S)N(NC(=O)c2ccccc2C)C1=O)=C\c1ccccc1	G9a inh 28µM, HP1b chromo inh inconclusive, BAZ2B block inconclusive, JMJD2A Tudor inh inconclusive
O=C(Nc1ccc2nc(SCC(=O)N3CCOCC3)sc2c1)c1ccc(F)cc1	none (no result: L3MBTL1 inh)
CC/C(=N/Nc1ccccc1Cl)c1cnnc(-c2ccccc2)n1	G9a inh inconclusive, JMJD2A Tudor inh inconclusive
Cc1nc2c(=O)n(C)c(=O)n(C)c2nc1Cl	none
CCOC(=O)c1ccc(N2C(=O)CC(N3CCN(Cc4ccccc4)CC3)C2=O)cc1 (stereo not given)	none
Cc1cc2[nH]c3c(c[n+](C)c4ccccc34)c2cc1C	G9a inh 18µM, BAZ2B block inconclusive
C=CCn1c(CSCc2ccc(F)cc2)n[nH]c1=S	none (no result: G9a inh)
COc1c(/C=N/Nc2ccc(C(=O)O)cc2)c(CCN(C)C(C)=O)cc2c1OCO2	G9a inh 45µM
CC(=O)NC1C(=O)N(CCc2ccccc2)c2ccccc21 (stereo not given)	G9a inh inconclusive
CCSc1ncc(Cl)c(C(=O)Nc2ccc(S(=O)(=O)N3CCCCC3)cc2)n1	none (no result: L3MBTL1 inh)
CC(NC(=O)c1cccs1)c1n[nH]c(=S)n1C (stereo not given)	G9a inh inconclusive, JMJD2A Tudor inh 8.9µM
O=C1N[C@@H](Cc2cnc[nH]2)C(=O)N2CCC[C@@H]12	G9a inh 20µM, BAZ2B block inconclusive
CCOC(=O)c1c(NC(=O)c2ccoc2C)sc(C(=O)N(C)C)c1C	G9a inh 32µM, JMJD2A Tudor inh inconclusive (no result: L3MBTL1 inh)
Oc1ccc(O)c(Cc2nc3ccccc3s2)c1	G9a inh 10µM, HP1b chromo inh 20µM, BAZ2B block inconclusive, JMJD2A Tudor inh 12.6µM, L3MBTL1 inh inconclusive
Cc1cc(Br)ccc1OCCN1CCCC1	HP1b chromo inh inconclusive, BAZ2B block inconclusive, JMJD2A Tudor inh 25.1µM (no result: G9a inh)
O=C(CN1C(=O)NC2(CCCCC2)C1=O)Nc1ccc(F)cc1	none (no result: L3MBTL1 inh)
COc1ccc(NC2CCCN(C(=O)COc3ccc(C)cc3)C2)cc1 (stereo not given)	G9a inh 16µM, BAZ2B block inconclusive, JMJD2A Tudor inh inconclusive (no result: L3MBTL1 inh)
COc1ccc(N2CCN(CC(O)COc3ccc(C(C)C)c(C)c3)CC2)cc1 (stereo not given)	G9a inh 6.3µM, JMJD2A Tudor inh inconclusive (no result: L3MBTL1 inh)
COc1ccc(C2CC(c3ccccc3)=NN2C(=O)COC(=O)C2CC2)cc1 (stereo not given)	none
Cc1ccccc1Cn1cc(CCC(=O)NC(C)c2ccccc2)c2ccccc21 (stereo not given)	none (no result: L3MBTL1 inh)
Fc1ccc(-c2csc(N3CCOCC3)n2)cc1	none (no result: G9a inh)
COc1ccc(Br)cc1/C=N/n1c(-c2ccccc2)n[nH]c1=S	G9a inh 3.55µM, JMJD2A Tudor inh inconclusive
CC(C)CN(C(=O)CN(C)C(=O)Cc1ccc(Cl)cc1)c1c(N)n(CC(C)C)c(=O)[nH]c1=O	none
COc1ccc(N2C(=O)CCC(C(=O)N3CCCCC3)C2c2ccc(OC)c(OC)c2)cc1 (stereo not given)	G9a inh 56µM
